Consider 22 compounds from PubChem BioAssay (Tox21).

Values without a mark were called inactive. Records with an inconclusive call do not appear. Calls of active or inactive are those of the source. Calls come from the whole dose curve; as a rule, active = well fitted curve in the direction sought with a large enough effect in the repeat runs; inconclusive = weak or mixed curves; inactive = no such curve, though single readings can be large; an effect the other way counts as inactive or inconclusive.

Assay [1] in a line: Human pregnane X receptor (PXR) small molecule agonists, qHTS cell viability counter screen (AID 1346977). Note: nearly all actives have a fitted effect of over 50% in size. Note: potency is the fitted concentration of half-maximal effect. The gist of the method: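 PXR-Luc HepG2, 2,000 cells/well, 5% charcoal-stripped FBS; 5hr settle; cpd 24hr, 37C/5% CO2; CellTiter-Fluor at 23hr, read 1hr later (fluorescence).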
Assay [2] can be described thus: Caspase-3/7 induction in HepG2 cells by small molecules, qHTS assay (AID 1346978). Note: nearly all actives have a fitted effect of over 15% in size. The gist of the method:
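Caspase-3/7 induction was measured by Caspase-Glo 3/7 luminescence (30 min, room temperature) after a 17 hr compound exposure of wild-type HepG2 cells seeded at 2,000 per well and pre-incubated 5 hr.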

A short description of assay [3]: Caspase-3/7 induction in CHO-K1 cells by small molecules, qHTS cell viability counter screen (AID 1346979). Note: nearly all actives have a fitted effect of over 35% in size. Note: potency is the fitted concentration of half-maximal effect. The method, boiled down:
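Cells (CHO-K1, wild type) are plated at 1,500 per well and incubated 5hr. Test compounds in DMSO are then pinned in, followed by 16hr at 37C and 5% CO2. Viability is read by CellTiter-Fluor fluorescence after 1hr.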

Assay [4] can be described thus: Caspase-3/7 induction in CHO-K1 cells by small molecules, qHTS assay (AID 1346980). Note: nearly all actives have a fitted effect of over 15% in size. The gist of the method: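 Luminescent Caspase-Glo 3/7 read (30min, room temperature) quantified apoptosis induction. Cells were wild-type CHO-K1, treated with compound for 17hr at 37 C and 5% CO2.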
A short description of assay [5]: Caspase-3/7 induction in HepG2 cells by small molecules, qHTS cell viability counter screen (AID 1346981). Note: nearly all actives have a fitted effect of over 30% in size. Note: potency is the fitted concentration of half-maximal effect. The gist of the method:
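Viability determined by CellTiter-Fluor fluorescence in HepG2 wells also used for the luminescent Caspase-Glo 3/7 read. Compounds were present for 16 hr at 37 C, 5% CO2 before reagent addition.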

Assay [6] addresses Nuclear receptor subfamily 1 group I member 2 (Homo sapiens) (UniProt O75469). In words: Human pregnane X receptor (PXR) small molecule agonists, qHTS assay (AID 1346982). Note: nearly all actives have a fitted effect of over 35% in size. Note: potency is the fitted concentration of half-maximal effect. The method, boiled down:
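Compound-induced hPXR transactivation of a CYP3A4 luciferase reporter was scored in HepG2 PXR-Luc cells over 24 hr at 37 C, 5% CO2, by luminescence.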

In assay [7] the target is Cytochrome P450 2D6 (Homo sapiens) (UniProt P10635). In words: Cytochrome P450 Family 2 Subfamily D Member 6 (CYP2D6) small molecule antagonists: luciferase reporter qHTS assay (AID 1671196). Note: nearly all actives have a fitted effect of over 50% in size. Note: potency is the fitted concentration of half-maximal effect. The method, boiled down:
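Each well received CYP2D6 with its proluciferin substrate and chemical, sat 10 min, then got NADPH regeneration solution for 1 h at room temperature. Luminescence in RLU served as the activity measure.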

Assay [8] has as its target Cytochrome P450 2C19 (Homo sapiens) (UniProt P33261). In words: Cytochrome P450 Family 2 Subfamily C Member 19 (CYP2C19) small molecule antagonists: luciferase reporter qHTS assay (AID 1671197). Note: nearly all actives have a fitted effect of over 65% in size. Note: potency is the fitted concentration of half-maximal effect. The method, boiled down:
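P450-Glo CYP2C19 screening system; proluciferin substrate; DMSO compound stocks; 10 min RT preincubation; NADPH regeneration, 1 h at 37C; luciferin detection reagent, 20 min RT; luminescence as RLU.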

The target of assay [9] is Cytochrome P450 1A2 (Homo sapiens) (UniProt P05177). In words: Cytochrome P450 Family 1 Subfamily A Member 2 (CYP1A2) small molecule antagonists: luciferase reporter qHTS assay (AID 1671199). Note: nearly all actives have a fitted effect of over 50% in size. Note: potency is the fitted concentration of half-maximal effect. The gist of the method:
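Enzymatic CYP1A2 assay, human, luminescent: 10 min compound–enzyme–substrate preincubation, 1 h NADPH-dependent turnover, 20 min detection step, room temperature throughout. Reduced light indicates lower CYP1A2 activity.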

The target of assay [10] is Cytochrome P450 3A4 (Homo sapiens) (UniProt P08684). Put plainly: Cytochrome P450 Family 3 Subfamily A Member 4 (CYP3A4) small molecule antagonists: luciferase reporter qHTS assay (AID 1671201). Note: nearly all actives have a fitted effect of over 50% in size. Note: potency is the fitted concentration of half-maximal effect. The method, boiled down:
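Compounds in DMSO were pin-transferred onto CYP3A4 enzyme-substrate mix and held 10 min at room temperature. NADPH regenerating solution started the reaction for 1 h; luciferin detection reagent stopped it, and luminescence was read after 20 min.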

For assay [11], the target named is Voltage-gated inwardly rectifying potassium channel KCNH2 (Homo sapiens) (UniProt Q12809). In words: Human Ether-a-go-go-Related Gene (hERG) channel small molecule antagonists: fluorescence cell-based qHTS assay (AID 1671200). Note: nearly all actives have a fitted effect of over 50% in size. Note: potency is the fitted concentration of half-maximal effect. The method, boiled down: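 Channel function was assessed by thallium flux. Cells seeded the previous day and kept at 37 C took up FluxOR II dye over 1 h in the dark at room temperature, then sat another 10 min before stimulation.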
Sequence of Voltage-gated inwardly rectifying potassium channel KCNH2 (Homo sapiens) (Q12809 whole entry, looked up): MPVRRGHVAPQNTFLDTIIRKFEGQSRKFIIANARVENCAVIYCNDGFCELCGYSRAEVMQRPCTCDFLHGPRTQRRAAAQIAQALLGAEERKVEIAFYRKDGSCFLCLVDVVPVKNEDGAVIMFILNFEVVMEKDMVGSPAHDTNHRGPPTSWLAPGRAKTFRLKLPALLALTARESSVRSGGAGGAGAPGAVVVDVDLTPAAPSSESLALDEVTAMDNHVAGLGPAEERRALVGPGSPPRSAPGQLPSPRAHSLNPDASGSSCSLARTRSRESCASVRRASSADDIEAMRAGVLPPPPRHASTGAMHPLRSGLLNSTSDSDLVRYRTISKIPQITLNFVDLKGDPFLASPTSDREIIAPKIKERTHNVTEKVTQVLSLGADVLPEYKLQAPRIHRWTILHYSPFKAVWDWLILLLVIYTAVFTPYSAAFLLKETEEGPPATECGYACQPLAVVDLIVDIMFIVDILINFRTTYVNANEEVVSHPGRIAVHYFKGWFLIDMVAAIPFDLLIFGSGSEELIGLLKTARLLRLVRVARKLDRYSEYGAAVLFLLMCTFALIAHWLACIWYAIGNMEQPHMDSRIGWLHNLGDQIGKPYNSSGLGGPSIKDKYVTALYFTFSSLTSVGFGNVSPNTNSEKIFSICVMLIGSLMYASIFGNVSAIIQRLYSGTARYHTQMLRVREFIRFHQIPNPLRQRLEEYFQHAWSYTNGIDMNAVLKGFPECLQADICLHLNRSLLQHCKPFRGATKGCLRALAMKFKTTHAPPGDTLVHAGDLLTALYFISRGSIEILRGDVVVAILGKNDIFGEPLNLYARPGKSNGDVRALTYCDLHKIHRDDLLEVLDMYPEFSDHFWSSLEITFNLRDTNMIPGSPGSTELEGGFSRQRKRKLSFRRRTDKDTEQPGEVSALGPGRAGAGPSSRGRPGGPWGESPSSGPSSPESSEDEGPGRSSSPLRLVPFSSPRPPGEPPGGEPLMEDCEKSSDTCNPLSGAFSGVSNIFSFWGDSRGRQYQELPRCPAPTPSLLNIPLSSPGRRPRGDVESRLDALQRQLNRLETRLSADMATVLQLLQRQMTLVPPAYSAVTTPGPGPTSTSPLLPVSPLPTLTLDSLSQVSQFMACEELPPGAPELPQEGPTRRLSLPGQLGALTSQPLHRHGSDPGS

In assay [12] the target is Cytochrome P450 2C9 (Homo sapiens) (UniProt P11712). In words: Cytochrome P450 Family 2 Subfamily C Member 9 (CYP2C9) small molecule antagonists: luciferase reporter qHTS assay (AID 1671198). Note: nearly all actives have a fitted effect of over 50% in size. Note: potency is the fitted concentration of half-maximal effect. The method, boiled down:
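Enzyme-substrate mix preincubated with compound 10 min at room temperature; reaction started with NADPH regeneration solution, 1 h 37C. Luminescent luciferin product read after 20 min detection reagent.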

Sequence of Cytochrome P450 3A4 (Homo sapiens) (P08684 whole entry, looked up): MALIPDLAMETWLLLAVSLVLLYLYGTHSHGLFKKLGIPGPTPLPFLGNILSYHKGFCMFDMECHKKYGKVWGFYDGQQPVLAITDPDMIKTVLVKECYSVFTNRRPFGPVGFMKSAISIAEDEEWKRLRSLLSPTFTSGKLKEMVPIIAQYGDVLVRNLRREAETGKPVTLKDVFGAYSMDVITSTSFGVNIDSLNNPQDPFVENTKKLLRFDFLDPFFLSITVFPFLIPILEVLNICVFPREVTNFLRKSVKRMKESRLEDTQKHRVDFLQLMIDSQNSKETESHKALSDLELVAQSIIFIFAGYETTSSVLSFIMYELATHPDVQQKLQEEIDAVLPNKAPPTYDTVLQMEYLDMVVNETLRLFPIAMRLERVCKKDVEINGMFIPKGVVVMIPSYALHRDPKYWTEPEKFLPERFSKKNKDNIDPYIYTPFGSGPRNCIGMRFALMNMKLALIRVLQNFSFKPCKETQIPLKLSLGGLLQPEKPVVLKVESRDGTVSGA
Sequence of Cytochrome P450 2C19 (Homo sapiens) (P33261 whole entry, looked up): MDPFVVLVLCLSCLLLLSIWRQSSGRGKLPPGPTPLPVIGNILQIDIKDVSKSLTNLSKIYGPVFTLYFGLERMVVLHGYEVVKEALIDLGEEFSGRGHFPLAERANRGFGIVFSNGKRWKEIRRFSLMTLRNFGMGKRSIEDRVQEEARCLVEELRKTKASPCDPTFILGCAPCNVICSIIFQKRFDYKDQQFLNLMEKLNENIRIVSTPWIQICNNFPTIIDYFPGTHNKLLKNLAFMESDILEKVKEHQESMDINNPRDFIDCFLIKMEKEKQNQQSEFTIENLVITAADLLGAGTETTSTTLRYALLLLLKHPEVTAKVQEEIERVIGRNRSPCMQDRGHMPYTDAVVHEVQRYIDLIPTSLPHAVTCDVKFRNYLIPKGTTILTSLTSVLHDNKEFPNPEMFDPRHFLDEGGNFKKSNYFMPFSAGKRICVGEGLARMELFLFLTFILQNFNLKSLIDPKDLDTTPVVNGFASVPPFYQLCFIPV
Sequence of Cytochrome P450 1A2 (Homo sapiens) (P05177 whole entry, looked up): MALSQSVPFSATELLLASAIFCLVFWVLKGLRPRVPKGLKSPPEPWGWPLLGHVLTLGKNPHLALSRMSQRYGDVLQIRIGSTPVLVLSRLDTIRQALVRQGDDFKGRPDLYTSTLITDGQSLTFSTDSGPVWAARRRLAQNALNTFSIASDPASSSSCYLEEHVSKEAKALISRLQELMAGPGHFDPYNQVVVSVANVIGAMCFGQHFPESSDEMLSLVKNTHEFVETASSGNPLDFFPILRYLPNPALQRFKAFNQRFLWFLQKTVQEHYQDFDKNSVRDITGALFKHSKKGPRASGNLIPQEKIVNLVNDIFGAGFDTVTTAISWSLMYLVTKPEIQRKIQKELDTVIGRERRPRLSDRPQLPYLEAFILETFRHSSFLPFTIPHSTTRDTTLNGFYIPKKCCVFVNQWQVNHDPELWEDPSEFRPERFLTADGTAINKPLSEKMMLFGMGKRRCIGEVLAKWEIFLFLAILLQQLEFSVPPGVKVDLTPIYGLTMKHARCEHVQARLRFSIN
Sequence of Cytochrome P450 2C9 (Homo sapiens) (P11712 whole entry, looked up): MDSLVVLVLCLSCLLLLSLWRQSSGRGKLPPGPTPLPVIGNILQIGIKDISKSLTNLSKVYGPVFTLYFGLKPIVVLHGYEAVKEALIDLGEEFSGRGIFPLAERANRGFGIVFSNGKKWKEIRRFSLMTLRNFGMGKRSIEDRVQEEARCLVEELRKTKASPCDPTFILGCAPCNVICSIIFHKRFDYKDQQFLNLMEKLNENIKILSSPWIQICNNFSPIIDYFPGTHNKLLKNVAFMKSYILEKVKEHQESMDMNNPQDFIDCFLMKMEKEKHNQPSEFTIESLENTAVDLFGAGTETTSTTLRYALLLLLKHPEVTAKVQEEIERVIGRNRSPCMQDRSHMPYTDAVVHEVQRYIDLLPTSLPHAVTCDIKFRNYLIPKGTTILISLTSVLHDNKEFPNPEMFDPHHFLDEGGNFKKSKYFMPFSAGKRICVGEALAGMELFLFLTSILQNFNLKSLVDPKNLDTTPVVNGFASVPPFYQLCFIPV
Sequence of Nuclear receptor subfamily 1 group I member 2 (Homo sapiens) (O75469 whole entry, looked up): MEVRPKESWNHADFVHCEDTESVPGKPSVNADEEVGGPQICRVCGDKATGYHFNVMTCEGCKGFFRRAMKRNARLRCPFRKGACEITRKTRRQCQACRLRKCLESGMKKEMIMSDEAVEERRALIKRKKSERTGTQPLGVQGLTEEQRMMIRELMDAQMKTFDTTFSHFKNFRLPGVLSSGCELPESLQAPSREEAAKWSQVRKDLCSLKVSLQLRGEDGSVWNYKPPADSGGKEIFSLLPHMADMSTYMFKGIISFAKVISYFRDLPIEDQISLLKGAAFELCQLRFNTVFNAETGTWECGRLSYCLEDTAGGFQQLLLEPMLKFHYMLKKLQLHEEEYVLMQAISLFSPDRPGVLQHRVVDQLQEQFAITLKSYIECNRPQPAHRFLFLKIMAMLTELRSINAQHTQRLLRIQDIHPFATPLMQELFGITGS
Sequence of Cytochrome P450 2D6 (Homo sapiens) (P10635 whole entry, looked up): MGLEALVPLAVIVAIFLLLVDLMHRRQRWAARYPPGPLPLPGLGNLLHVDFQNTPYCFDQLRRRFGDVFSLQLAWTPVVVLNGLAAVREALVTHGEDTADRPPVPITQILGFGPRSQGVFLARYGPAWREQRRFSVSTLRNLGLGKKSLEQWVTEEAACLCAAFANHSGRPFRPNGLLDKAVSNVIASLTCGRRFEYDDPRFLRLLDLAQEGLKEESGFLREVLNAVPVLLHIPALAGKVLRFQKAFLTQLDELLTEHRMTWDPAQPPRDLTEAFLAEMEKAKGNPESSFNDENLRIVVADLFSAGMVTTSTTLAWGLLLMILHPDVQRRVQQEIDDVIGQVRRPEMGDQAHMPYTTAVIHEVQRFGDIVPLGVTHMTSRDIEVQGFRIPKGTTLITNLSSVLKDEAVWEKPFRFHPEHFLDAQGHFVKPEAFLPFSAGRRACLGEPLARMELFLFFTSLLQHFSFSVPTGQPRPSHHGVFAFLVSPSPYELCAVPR

On to `CC(C)=CCC[C@H](C)CCO`, for which the Potency entry in assay [1], in [2], in assay [3], in assay [4], in assay [5] and in assay [6] was “inactive” throughout. Moreover, the Potency entry in assay [7] and in [9] was “inactive” throughout. In addition, the Potency is 71 µM (active) in assay [8] and 63.3 µM (active) in assay [10].

For `O=C(O)c1cccnc1Nc1cccc(C(F)(F)F)c1`, the Potency result in [1], in assay [2], in assay [3], in [4], in [5] and in [7] was “inactive” each time. Further, the Potency result in assay [8], in [11] and in assay [10] was “inactive” in each case. Moreover, the Potency in assay [6] was 13.3 µM (active).

Regarding `CC(O)CN` (configuration not stated), the Potency entry in [1], in [2], in assay [3], in assay [4], in assay [5] and in assay [6] was “inactive” throughout. For the same compound, the Potency result in assay [7], in assay [8], in [9] and in assay [11] was “inactive” in each case.

As for `CC(=O)c1ccc(Cl)c(Cl)c1Cl`, the Potency entry in [1], in assay [2], in assay [3], in [4], in assay [5] and in assay [6] was “inactive” in each case. The Potency result in [7], in assay [11] and in assay [10] was “inactive” each time. In addition, the values for the Potency in assay [8] and in [9] were 70.9 µM (active) and 11.2 µM (active), respectively.

Take `Clc1ccccc1-c1nc(-c2ccncc2)no1`: the Potency entry in assay [1], in assay [2], in [3], in [4], in assay [5] and in [11] was “inactive” throughout. Besides, the Potency in [6] is 5.31 µM (active); in assay [7], 13.8 µM (active); in [8], 0.977 µM (active); in assay [9] it was 0.512 µM (active); in [10] it was 30.9 µM (active).

Regarding `O=[N+]([O-])c1ccccc1CCO`, the Potency result in assay [1], in [2], in assay [3], in [4], in [5] and in assay [6] was “inactive” in each case. Besides, the Potency entry in [7], in assay [8], in [12], in assay [11] and in assay [10] was “inactive” throughout.

`CC(CC(C#N)(c1ccccc1)C(C)C)N(C)C` (configuration not stated): the Potency entry in [1], in assay [2], in assay [3], in assay [4], in assay [5] and in assay [6] was “inactive” throughout. The Potency entry in assay [8] and in assay [9] was “inactive” throughout. In addition, the Potency in assay [7] was 15.5 µM (active); in assay [10], 6.92 µM (active).

Take `O=C(OCCN1CCOCC1)c1cccnc1Nc1cccc(C(F)(F)F)c1`: the Potency entry in assay [1], in assay [2], in [3], in [4], in assay [5] and in [7] was “inactive” in each case. Moreover, the Potency in assay [6] was 26.6 µM (active); in [12], 17.4 µM (active); in assay [9], 9.77 µM (active); in assay [11] it was 10.7 µM (active).

With `Cc1c(-c2cccnc2)c2ccccc2n1CCCCC(=O)O`, the Potency entry in [1], in assay [2], in assay [3], in assay [4], in assay [5] and in [6] was “inactive” throughout. For the same compound, the Potency entry in [7] and in assay [11] was “inactive” each time. The results for the Potency in [12], in assay [9] and in [10] were 31.7 µM (active), 31.7 µM (active) and 5.03 µM (active), respectively.

With `NC(=O)c1ccccc1`, the Potency entry in assay [1], in assay [2], in [3], in assay [4], in assay [5] and in [6] was “inactive” each time. The Potency result in assay [7], in assay [8], in [9], in [11] and in [10] was “inactive” throughout.

On to `CC(=O)Oc1cccc2c1C(=O)c1c(OC(C)=O)cc(C(=O)O)cc1C2=O`, for which the Potency in [1], in [3] and in assay [5] was 29.8 µM (active) each time. Also, the Potency entry in assay [2], in [4], in assay [6], in [7], in assay [8] and in assay [9] was “inactive” in each case. The Potency entry in [11] and in assay [10] was “inactive” each time.

As for `O=C(Cl)c1cc(Cl)cc(Cl)c1`, the Potency entry in assay [1], in assay [2], in [3], in assay [4], in [5] and in assay [6] was “inactive” in each case. In addition, the Potency entry in assay [7], in [8], in assay [9], in [11] and in assay [10] was “inactive” in each case.

`CC(O)C(C)O` (configuration not stated): the Potency entry in [1], in assay [2], in assay [3], in [4], in assay [5] and in assay [6] was “inactive” throughout. Further, the Potency result in assay [7], in [8], in [11] and in assay [10] was “inactive” in each case.

As to `O=[N+]([O-])c1cccc(I)c1`, the Potency result in assay [1], in assay [2], in assay [3], in [4], in assay [5] and in assay [6] was “inactive” in each case. The Potency entry in assay [7], in assay [8], in assay [11] and in [10] was “inactive” each time. In addition, the Potency in assay [9] was 31.6 µM (active).

For `CC/C=C/CCO`, the Potency result in [1], in assay [2], in assay [3], in assay [4], in assay [5] and in [6] was “inactive” throughout. In addition, the Potency result in [7], in assay [8], in assay [11] and in assay [10] was “inactive” each time. In addition, the Potency in assay [9] was 36.2 µM (active).

Consider `Sc1nc(S)nc(S)n1`, for which the Potency result in assay [1], in [2], in assay [3], in assay [4], in [5] and in assay [6] was “inactive” each time. Besides, the Potency entry in [7], in assay [8], in assay [9] and in assay [11] was “inactive” in each case.

`CC(C)Oc1ccccc1O`: the Potency result in assay [1], in [2], in assay [3], in assay [4], in assay [5] and in assay [6] was “inactive” in each case. Moreover, the Potency entry in assay [7], in [12], in assay [9], in [11] and in assay [10] was “inactive” in each case.

For the compound `CCC1=C(C)CN(C(=O)NCCc2ccc(S(=O)(=O)NC(=O)NC3CCC(C)CC3)cc2)C1=O` (configuration not stated), the Potency entry in assay [1], in assay [2], in assay [3], in assay [4], in [5] and in assay [6] was “inactive” each time. Further, the Potency result in assay [7], in assay [8], in assay [11] and in assay [10] was “inactive” in each case.

Consider `CCCC(=O)OCc1ccccc1`, for which the Potency result in [1], in assay [2], in [3], in [4], in assay [5] and in assay [6] was “inactive” each time. Further, the Potency result in assay [7], in assay [8], in [12], in assay [11] and in assay [10] was “inactive” in each case.

For the compound `CCCCCCCCCCCCN1CCOCC1`, the Potency result in [1], in [2], in assay [3], in [4], in assay [5] and in [6] was “inactive” in each case. For the same compound, the Potency result in [7], in assay [8], in [12] and in assay [10] was “inactive” in each case.

As to `Cc1ccc(NC=O)c(C)c1`, the Potency entry in [1], in assay [2], in assay [3], in assay [4], in assay [5] and in assay [6] was “inactive” throughout. Also, the Potency entry in [7], in assay [8] and in assay [11] was “inactive” throughout. Besides, the Potency in [9] is 35.6 µM (active).

For the compound `C=CC(O)CCCCC` (configuration not stated), the Potency entry in assay [1], in assay [2], in assay [3], in assay [4], in assay [5] and in [6] was “inactive” throughout. The Potency result in [7], in assay [8], in [9], in assay [11] and in assay [10] was “inactive” throughout.
